# In PubChem BioAssay AID504910 (Southern Research Specialized Biocontainment Screening …, 2011):
# Potency and affinity values are given separately. Activity calls are given as the source filed them. Entries that show only a call come without a potency. How the calls were made is not given here.
# Test: HepG2 cell cytotoxicity, cytotoxicity control, set 4 (AID 504910)
# Settings: series mostly up to 50 µM
row,Structure (SMILES),outcome
1,Cc1nc(SCC(=O)NC2CCCC2)[nH]c(=O)c1C,inactive
2,O=C(CSc1ccccn1)NC1CCCCC1,inactive
3,O=C(CSc1ncccn1)NC1CCCCC1,inactive
4,CNC(=O)CSc1nc2ccccc2c(=O)[nH]1,inactive
5,CCSc1nc2ccccc2c(=O)[nH]1,inactive
6,CN[C@@H]1[C@H](O[C@H]2[C@H](O[C@H]3[C@H](O)[C@@H](O)[C@H](N=C(N)N)[C@@H](O)[C@@H]3N=C(N)N)O[C@@H](C)[C@]2(O)C=O)O[C@@H](CO)[C@H](O)[C@H]1O,inactive
7,CC(C)CCNC(=O)CSc1nc2c(c(=O)[nH]1)CCC2,inactive
8,Cc1cccc(/C=C/C(=O)c2ccc([N+](=O)[O-])o2)c1,inactive
9,CC(C)NC(=O)CSc1nc2ccccc2c(=O)[nH]1,inactive
10,CC[C@@H](CO)NCCN[C@@H](CC)CO,inactive
11,CCSc1nc(C)c(C)c(=O)[nH]1,inactive
12,Cc1c[nH]c(=S)[nH]c1=O,inactive
13,CC[N+](C)(CC)CCCCOc1ccc2c(c1)C(=O)c1cc(OCCCC[N+](C)(CC)CC)ccc1-2,inactive
14,O=C(CSc1nc2ccccc2c(=O)[nH]1)NC1CCCCC1,inactive
15,O=c1[nH]c(=S)[nH]c2ccccc12,inactive
